Bioassay records from PubChem BioAssay.
An excerpt weighted towards active compounds, which were near 2.5% of everything screened.
POLK inh – blocks human DNA polymerase kappa activity | Q9UBT6 | purified Pol kappa, fluorescent DNA synthesis assay, 10 min | Potency, µM (top dose mostly 107 µM), for the others: top-dose activity, negative = inhibition, hits mostly inhibitors | hit rate 0.53% among 400,000; further: on the % scale 0 is the no-effect control and ±100 the full control effect
Target sequence (Q9UBT6 whole entry, looked up): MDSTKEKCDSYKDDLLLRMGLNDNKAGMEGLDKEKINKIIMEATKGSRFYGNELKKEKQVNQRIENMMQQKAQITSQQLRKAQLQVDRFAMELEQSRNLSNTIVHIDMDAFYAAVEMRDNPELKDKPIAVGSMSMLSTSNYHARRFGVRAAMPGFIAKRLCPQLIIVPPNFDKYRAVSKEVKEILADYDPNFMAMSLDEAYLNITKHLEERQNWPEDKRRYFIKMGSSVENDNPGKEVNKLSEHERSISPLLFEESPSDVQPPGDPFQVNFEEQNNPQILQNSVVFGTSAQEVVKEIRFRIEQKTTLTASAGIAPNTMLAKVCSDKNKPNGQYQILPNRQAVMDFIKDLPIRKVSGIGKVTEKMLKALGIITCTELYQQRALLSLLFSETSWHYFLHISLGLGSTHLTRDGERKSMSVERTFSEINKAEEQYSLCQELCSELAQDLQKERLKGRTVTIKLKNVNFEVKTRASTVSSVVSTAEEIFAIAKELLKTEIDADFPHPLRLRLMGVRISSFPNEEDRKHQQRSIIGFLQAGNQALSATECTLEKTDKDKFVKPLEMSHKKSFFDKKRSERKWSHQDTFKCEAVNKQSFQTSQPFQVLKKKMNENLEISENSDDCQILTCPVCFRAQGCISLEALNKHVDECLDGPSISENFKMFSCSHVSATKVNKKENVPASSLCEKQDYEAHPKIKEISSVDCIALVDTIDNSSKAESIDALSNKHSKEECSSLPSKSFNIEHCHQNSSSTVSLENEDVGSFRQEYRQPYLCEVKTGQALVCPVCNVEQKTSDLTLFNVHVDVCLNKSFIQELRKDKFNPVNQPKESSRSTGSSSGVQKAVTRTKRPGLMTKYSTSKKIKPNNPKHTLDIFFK
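Activity was followed as the change in fluorescence between reads at 0 and 10 min after starting the reaction with 50 nM substrate. Beforehand, 10 nM polymerase had been preincubated with compound for 15 min at room temperature.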
POLH inh – DNA polymerase eta (human) inhibition | Q9Y253 | recombinant Pol eta, fluorescent DNA replication assay | Potency, µM (top dose mostly 114 µM), inactives show top-dose activity change, negative = inhibition, actives largely listed as inhibitors | hit rate 1.2% among 390,000 | AID 588591; further: on the % scale 0 is the no-effect control and ±100 the full control effect
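Pol eta at 10 nM preincubated with compounds 15 min at room temperature; reaction started with fluorescent substrate (50 nM final) and read kinetically at 0 and 10 min.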
Pol iota inh – inhibitors of human DNA polymerase iota; Q9UNA4; Pol iota fluorescent replication assay, 10 min; Potency, µM (highest dose often 115 µM), for inactives: at the highest dose activity, negative = inhibition, most hits filed as inhibitors; hit rate 1% among 390,000
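Pol iota at 10 nM preincubated 15 min with compounds at room temperature; reaction started with fluorescent substrate, 50 nM final. Fluorescence read kinetically at 0 and 10 min; buffer-only wells as negative control.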
Pol beta inh – DNA polymerase beta (human) inhibition; P06746; Pol beta primer extension/strand displacement, fluorescence kinetic; Potency, µM (series often up to 114 µM), for inactives: at the highest dose activity change, negative = inhibition, actives largely listed as inhibitors; hit rate 1.3% among 340,000; AID 485314; further: on the % scale 0 is the no-effect control and ±100 the full control effect
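Preincubation: enzyme (10 nM) with compound, 15 min, RT. Reaction: substrate added to 50 nM final. Reads: 0 and 10 min. Analysis: normalized, Hill fit.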
APE1 inh – inhibitors of human APE1 endonuclease. P27695. recombinant APE1, TAMRA/BHQ-2 abasic DNA cleavage fluorescence. Potency, µM (highest dose often 65.8 µM), for the others: top-dose activity change, negative = inhibition, usual class: inhibitors. hit rate 0.35% among 350,000. AID 2517;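 further: plate controls were vehicle for no effect and reference inhibitor for full effect; nearly all actives have a fitted effect of over 55% in size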
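Measures dequenching upon AP-site incision of a 5'-TAMRA/3'-BHQ-2 THF-containing duplex, 50 nM; human APE1 0.75 nM after 15 min room-temperature exposure to compound; kinetic three-point read at one-minute spacing.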
L3MBTL1 block – inhibitors of human L3MBTL1 | Potency, µM (top dose mostly 57.1 µM), inactives show at the highest dose activity, negative = inhibition, actives largely listed as inhibitors | hit rate 0.66% among 230,000 | Q9Y468 | AlphaScreen L3MBTL1–H3K9me1 peptide binding; further: on the % scale 0 is the no-effect control and ±100 the full control effect; nearly all actives have a fitted effect of over 60% in size
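Read-out is AlphaScreen signal from streptavidin donor and nickel chelate acceptor beads (10 ug/mL final each) bridging L3MBTL1 (50 nM) and biotinylated K9-monomethylated H3(1-15) peptide (75 nM), after 30 min compound exposure at room temperature.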
* hit, by the source's call; ? = inconclusive; · = no result shown; [ ] = remark or other dose. The call rests on the fitted dose curve; in most records, active means well fitted curve in the direction sought with a large enough effect; inconclusive means small, poorly fitted or top-dose-only effect, or another doubt; inactive means no such curve, though single readings can be large; an effect the other way counts as inactive or inconclusive. Potency means the concentration at half of the fitted maximal effect.

SMILES | POLK inh | POLH inh | Pol iota inh | Pol beta inh | APE1 inh | L3MBTL1 block
COCCN(C(=O)c1cc(-c2ccco2)nc2ccccc12)c1c(N)n(Cc2ccccc2)c(=O)[nH]c1=O | ? | 22µM* | 18µM* | · | -26% | ?
COc1cc(/C=N/Nc2ccc(S(N)(=O)=O)cc2[N+](=O)[O-])cc(OC)c1O | -20% | ? | 40µM* | ? | ? | -23%
CC(=O)c1c(C)[nH]c(C(=O)OCC(=O)c2c[nH]c3ccccc23)c1C | -6% | 1% | 79µM* | · | -16% | -1%
CCN(CC)c1ccc(NC(=O)C2CCN(c3nnc(-n4cccc4)s3)CC2)c(C)c1 | -9% | 2% | ? | 25µM* | · | ·
Cc1ccc(NC(=O)C2CCN(c3nc4ccccc4nc3C(F)(F)F)CC2)cc1F | -12% | -15% | 32% | -29% | · | ·
CCc1ccc(OCC(=O)NNC(=O)c2ccc(NC(=O)C3CC3)cc2)cc1 | -8% | ? | 79µM* | 32µM* | ? | ·
O=C(/C=C/c1cccs1)Nc1sc2c(c1C(=O)O)CCCC2 | 7% | -11% | 14µM* | ? | 23% | ·
O=C(NCCO)Nc1ccc2nc(-c3ccco3)c(-c3ccco3)nc2c1 | · | · | · | 4.5µM* | -3% | 0.71µM*
COc1ccc(C(=O)O/N=C(/c2ccccc2)c2ccncc2)cc1 | -3% | -7% | 11% | 2% | 12% | ·
O=C(N/N=C/c1coc2ccccc2c1=O)c1ccncc1 | 2% | -3% | 36% | 23% | 20% | ·
CCc1ccccc1NS(=O)(=O)c1ccc2[nH]cc(C(=O)N3CCCCC3)c(=O)c2c1 | -10% | 9% | ? | 22µM* | · | ·
CC(C)c1nc2cc(C(=O)N(C)Cc3ccc(F)cc3)ccc2o1 | -9% | -10% | 22% | 49% | -12% | ·
Fc1ccc(-c2ccnc3nc(N4CCOCC4)nn23)cc1 | 0% | -12% | 29% | 0% | 1% | 4%
CCCOCc1cc(CN2CCN(c3ccccc3OC)CC2)c(O)c2ncccc12 | -10% | -16% | 3% | 0% | · | ·
O=C(O)c1ccc(O)cc1 | 10%[60.1 µM] | · | · | · | -4% | ·
Cc1ccc(C)n1-c1cccc(C(=O)Nc2ccccc2)c1 | 11% | -9% | 14% | 2% | 11% | ·
O=C(Nc1ccc2oc(-c3cccnc3)nc2c1)c1ccc2c(c1)OCCO2 | ? | ? | ? | 14µM* | 0% | -2%
Cc1cc(NS(=O)(=O)c2ccc(Nc3nc(-c4sc(N)nc4C)cs3)cc2)no1 | 25µM* | 10µM* | 3.2µM* | -9% | -5% | ?
O=C(CSc1ccc(-c2ccco2)nn1)c1cccc([N+](=O)[O-])c1 | ? | ? | 13µM* | 28µM* | -4% | -12%
Cc1ccc(/C=C2/C(=N)N3N=C(CC(=O)N4CCCC4)SC3=NC2=O)cc1 | -6% | -5% | 1% | 8% | 10% | ·
Cc1cc(C)c2c(=O)cc(C(=O)Nc3sc4c(c3C(=O)NCC3CCCO3)CCCC4)oc2c1 (stereo not drawn) | 2% | -14% | 20% | 20% | · | ·
CCN(CC)CCOC(=O)c1ccc(NC(=O)CCCN2C(=O)S/C(=C/c3ccc(OC)cc3)C2=S)cc1 | -1% | -25% | ? | ? | 34µM* | ·
O=C(NCCc1ccc(F)cc1)C1CCCO1 (stereo not drawn) | -4% | -6% | 33% | 41% | 150µM* | 8%
Cc1ccc(/C=C/C(=O)O)cc1S(=O)(=O)N1CCc2ccccc2C1 | -4% | -7% | 106% | 6% | 0% | -4%
Oc1cccc(/C=N/N(Cc2ccccc2)c2ccccc2)c1 | -9% | -26% | 43% | 15% | ? | -6%
CC12CN3CC(C)(CN(C1)C3c1c[nH]c3ccccc13)C2=O (stereo not drawn) | -2% | -16% | 83% | 2% | 1% | 10%
O=C(O)c1ccc(C2Nc3ccccc3-c3nnc(SCc4ccc(Cl)cc4)nc3O2)cc1 (stereo not drawn) | ? | -28% | ? | 25µM* | · | ·
O=C1OC(c2ccc(F)cc2)=C/C1=C\c1ccc([N+](=O)[O-])o1 | · | · | · | 7.1µM* | 3% | ·
CCCC[n+]1c(/C=C/c2c(OC)cc(OC)cc2OC)ccc2ccccc21 | -17% | · | ? | · | · | ·
